Data as given in the supplement of paper PMC10498489.
In all, about 2,300 compounds went through this assay and about 330 (14%) showed activity. These entries were drawn from the full list. Unmarked numbers belong to inactive results.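 The calls were made as follows: active = median modified Z-score above 1.96; inactive = 1.96 or below.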

These compounds were tested on HepG2 Srxn1-GFP reporter cells (+30 nM CDDO-Me) (assay: Srxn1-GFP intensity median modified Z-score relative to plate median; higher = stronger NRF2 / oxidative stress reporter activation, active = hit call of the paper). Settings: 10 µM; exposure time: 24h.
In short: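 In 96-well plates holding 20,000 HepG2 Srxn1-GFP BAC reporter cells per well, compound at 10 μM and an NRF2 activator at 30 nM were added together for 24 h, with DMSO at ≤0.1%, across three replicate plates. After fixation in formaldehyde and Hoechst staining, confocal images were analysed cell by cell for cytoplasmic GFP, and images containing under 100 cells were excluded. Values are replicate medians of the per-plate modified Z-score of GFP intensity, scaled by 1.4826 × median absolute deviation.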

SMILES | Srxn1-GFP intensity median modified Z-score
COC(=O)[C@@]1(C)CCC[C@]2(C)c3ccc(O)c(C(C)C)c3CCC12 (stereo partly drawn) [euspeclibcmpd1676] | 1.46
O=c1ccc2ccc(O)cc2o1 [euspeclibcmpd1541] | -0.459
CN1C(CC(=O)c2ccccc2)CCCC1CC(O)c1ccccc1 (stereo not drawn) [euspeclibcmpd1050] | -0.349
COc1c(-c2ccccc2)oc2cc(O)cc(O)c2c1=O [euspeclibcmpd2295] | -0.0938
O=C(OOC(=O)c1ccccc1)c1ccccc1 [euspeclibcmpd511] | -0.314
COc1ccc2c(c1)OC/C(=C\c1ccc(OC)c(O)c1)C2=O [euspeclibcmpd1638] | 19.3 (active)
Oc1ccc(OCc2ccccc2)cc1 [euspeclibcmpd515] | 1.16
COc1cc([C@@H]2c3cc4c(cc3C(OC3O[C@@H]5COC(C)O[C@H]5[C@H](O)[C@H]3O)C3COC(=O)C32)OCO4)cc(OC)c1O (stereo partly drawn) [euspeclibcmpd356] | 2.43 (active)
O=C(O)C1[C@H]2C[C@H]3c4[nH]c5ccccc5c4CCN3C[C@@H]2CC[C@@H]1O (stereo partly drawn) [euspeclibcmpd1655] | -0.233
CN1C(=O)OC(C)(C)C1=O [euspeclibcmpd801] | -0.117
Cc1ccc2c(Br)cc(Br)c(OC(=O)c3ccccc3)c2n1 [euspeclibcmpd2181] | 2.44 (active)
N=c1[nH]c(=N)c2nc(-c3ccccc3)c(=N)[nH]c2[nH]1 [euspeclibcmpd304] | -0.346
CC(=O)OCC[C@H](C)CCC=C(C)C [euspeclibcmpd1610] | 1.13
Oc1ccc(C(O)O)[nH]1 [euspeclibcmpd1237] | -0.421
CC1O[C@@H](Oc2c(-c3ccc(O)c(O)c3)oc3cc(O)cc(O)c3c2=O)[C@H](O)[C@H](O)[C@H]1O (stereo partly drawn) [euspeclibcmpd1694] | -0.35
COc1cc(=NS(=O)(=O)c2ccc(N)cc2)[nH]c(OC)n1 [euspeclibcmpd399] | -0.451
NCCCC(N)C(=O)O (stereo not drawn) [euspeclibcmpd2233] | -0.13
Nc1ccc(S(=O)(=O)N=c2ccc(Cl)n[nH]2)cc1 [euspeclibcmpd398] | -0.684
